# Assay outcomes from PubChem BioAssay.
# The list is not random: actives were taken first. Their share in the collection is about 19%.
# DT40 TDP1 no CPT: qHTS for Inhibitors of human tyrosyl-DNA phosphodiesterase 1 (TDP1): qHTS in cells in absence of CPT; actives 15% (n = 420,000); Potency, µM (series often up to 46.2 µM), without a hit: at the top dose activity change, negative = growth inhibition, usual class: inhibitors; DT40 Tdp1-/- hTDP1 cells, no CPT, ATP luminescence, 48 h; further: potency means the concentration at half of the fitted maximal effect; nearly all actives have a fitted effect of over 55% in size
#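 Compound effects on proliferation are scored in DT40 Tdp1-/-;hTDP1 cells in the absence of CPT. ATP levels (CellTiter-Glo luminescence) are recorded after a ≥48 hr, 37 °C incubation.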
# uPA surface inh: cell surface uPA generation inhibition. actives 0.31% (n = 330,000). Potency, µM (series often up to 38.3 µM), without a hit: at the highest dose activity change, negative = inhibition, most hits filed as inhibitors. cell surface uPA generation assay, qHTS; active means well fitted inhibition curve with a large enough effect; inconclusive means small, poorly fitted or top-dose-only effect; inactive means no such curve, though single readings can be large or run the other way; tested in mouse RAW 264.7 cells; further: potency means the concentration at half of the fitted maximal effect; nearly all actives have a fitted effect of over 55% in size
# IL-1B inflam inh: inflammasome signaling inhibition, IL-1 beta readout | THP-1 LPS/ATP IL-1B secretion, AlphaLISA, 16 h; active compounds read low | activity change, % at 57.5 µM | actives 4.7% (n = 360,000); in the data active means activity change below about -50%; inconclusive means mostly about -30% to -49%
#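 Secreted IL-1B measured by AlphaLISA bead assay after 16 h compound exposure of THP-1 cells; compounds (final up to 57.5 uM) added 1 h before LPS (250 ng/mL) and ATP (1.25 mM) stimulation; lower signal means less secretion.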
# TDP1 cell CPT: DT40-hTDP1 cell growth loss with CPT | chicken DT40 Tdp1-/-;hTDP1 cells + 20 nM CPT, ATP luminescence, 48 h | Potency, µM (top dose mostly 46.2 µM), for inactives: at the highest dose activity change, negative = growth inhibition, most hits filed as inhibitors | actives 12% (n = 420,000); further: potency means the concentration at half of the fitted maximal effect; nearly all actives have a fitted effect of over 55% in size
#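 Cell growth measured by CellTiter-Glo luminescence after a minimum 48 h, 37 C compound exposure with 20 nM CPT in Tdp1-knockout DT40 cells stably expressing hTDP1, seeded 400/well; qHTS titration format.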
# HT1080 IDH1KD tx: toxicity to HT-1080 IDH1 knockdown cells (counter line) | HT-1080 IDH1 knockdown viability, ATP luminescence, 48 h | actives 2% (n = 360,000) | Potency, µM (doses to about 46.1 µM), for inactives: at the top dose activity, negative = toxicity, most hits filed as cytotoxic;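 further: potency means the concentration at half of the fitted maximal effect; 0% = DMSO wells and -100% = cell-free medium wells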
#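 Cytotoxicity counter-line: IDH1KD HT-1080, 48 h, CellTiter-Glo. Curves classed by r2, magnitude and activity.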
# HT1080-NT tox: kills 2HG-producing HT-1080-NT fibrosarcoma cells; HT-1080-NT fibrosarcoma viability, CellTiter-Glo ATP luminescence, 48 h; actives 1.6% (n = 360,000); Potency, µM (doses to about 46.1 µM), without a hit: top-dose activity, negative = less viability, hits mostly cytotoxic; AID 686970;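 further: NT is the 2HG producing partner of a matched IDH1 knockdown line; potency means the concentration at half of the fitted maximal effect; 0% = DMSO-treated cells and -100% = media-only wells without cells; nearly all actives have a fitted effect of over 55% in size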
#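 HT-1080-NT fibrosarcoma cells (2HG-overproducing), 750 cells/well in RPMI with 5% FBS, dosed after 2 h and incubated 48 h at 37C. CellTiter-Glo luminescence normalized to DMSO and no-cell wells; concentration-response curves fitted and classed.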
# Active calls of the source: *; ? = inconclusive; · = no result given. Unless noted, the call rests on the fitted dose curve; in most records, active means well fitted curve in the direction sought with a large enough effect; inconclusive means small, poorly fitted or top-dose-only effect, or another doubt; inactive means no such curve, though single readings can be large; an effect the other way counts as inactive or inconclusive. Unless noted, on the % scale 0 is the no-effect control and ±100 the full control effect.
SMILES,DT40 TDP1 no CPT,uPA surface inh,IL-1B inflam inh,TDP1 cell CPT,HT1080 IDH1KD tx,HT1080-NT tox
Cc1ccc(NC(=O)C2CCN(S(=O)(=O)c3ccc(F)cc3)CC2)cc1,?,4%,?,-28%,0%,-2%
O=C(Nc1ccccc1)c1cccc(N2CCCC2=O)c1,-15%,-1%,-13,-19%,-4%,-1%
CCc1noc(C)c1C(=O)N1CCSC1=Nc1cccc(Cl)c1C,23µM*,5%,-4,?,?,-2%
COc1ccc(C2=NS(=O)(=O)N(C)C(C(=O)N3CCC(C)CC3)=C2)cc1,?,-14%,22,?,-2%,18%
CCC(=O)Nc1cccc2ccccc12,-16%,0%,2,20%,10%,12%
N#C/C(=C\c1ccc(OCc2ccc(Cl)cc2Cl)cc1)c1nc2ccccc2[nH]1,21µM*,·,·,16µM*,·,·
Cc1cc(C)c2nc(N(CCCN(C)C)C(=O)c3ccc(S(=O)(=O)N4CC(C)OC(C)C4)cc3)sc2c1 (stereo not given),21µM*,-2%,-96*,16µM*,-29%,-15%
N#Cc1c(-c2ccncc2)cc(-c2ccc(F)cc2)nc1N,-16%,-10%,-26,6%,-3%,-4%
Nc1c(C(=O)CSc2n[nH]c(-c3ccccc3)n2)c(=O)[nH]c(=O)n1C1CC1,-11%,1%,25,-11%,0%,1%
CC(C)c1nc(SCC(=O)NCC2CCCO2)c2c(=O)n(C)c(=O)n(C)c2n1 (stereo not given),-23%,-10%,-1,-28%,2%,-1%
CCCC(=O)Nc1ccc2c(c1)c1ccccc1n2CC,?,-10%,-1,?,-28%,-21%
O=C(Nc1ccc(S(=O)(=O)N2CCOCC2)cc1)c1cc(S(=O)(=O)N2CCOCC2)ccc1Cl,?,-1%,35,18µM*,-10%,-9%
CCCN(CC(=O)Nc1ccccc1C)C(=O)CCl,2.1µM*,-10%,-95*,2.6µM*,4.1µM*,8.2µM*
O=C(CNC(=S)N(Cc1ccccc1)Cc1cccs1)NCc1ccc(F)cc1,?,2%,-71*,-30%,-26%,-12%
CC(C)Cn1c(N)c(C(=O)NCC2CCCO2)c2nc3ccccc3nc21 (stereo not given),26µM*,0%,-80*,?,?,?
C=CCCN(C(C(=O)OC)C(C)C)S(=O)(=O)c1ccccc1Br (stereo not given),?,-25%,17,?,8%,8%
CCC(Oc1ccc(Br)cc1Cl)C(=O)Nc1nnc(C2CC2)s1 (stereo not given),-24%,5%,13,-15%,2%,2%
O=C(O)c1cccnc1SC1CC(=O)N(Cc2ccccc2)C1=O (stereo not given),21µM*,4%,2,15µM*,24%,21%
Cc1ccc(C2CCN(C(=O)c3cnn(-c4ccc(C)c(C)c4)c3C3CCN(C(=O)OC(C)(C)C)CC3)C2)cc1 (stereo not given),13µM*,·,·,10µM*,·,·
Cc1nnc(NC(=O)c2ccc(S(=O)(=O)N(C)c3ccccc3)cc2)s1,-24%,-7%,-5,-22%,-24%,-6%
CC(CC(=O)N(CCC1=CCCCC1)c1c(N)n(Cc2ccccc2)c(=O)[nH]c1=O)c1ccccc1 (stereo not given),16µM*,-1%,14,26µM*,?,?
CCN(CC)CCNC(=O)Cn1c(=O)c2cccn2c2ccc(F)cc21,2%,-3%,-6,8%,-8%,-14%
Cc1nc(Cl)sc1C(=O)Nc1ccc(C(C)(C)C)cc1,?,-10%,-91*,-10%,-14%,3%
CCN(CC(=O)Nc1c(F)cccc1F)C(=O)/C=C/c1ccc(Br)s1,-26%,5%,-22,?,8%,7%
